We go through 39 compounds from PubChem BioAssay (Tox21).

Each structure is given as a SMILES string. Inconclusive results are not listed. Where a call stands in place of a potency, no number is given. The source made the active and inactive calls. The call rests on the fitted dose curve; in most records, active means well fitted curve in the direction sought with a large enough effect in the repeat runs; inconclusive means weak or mixed curves; inactive means no such curve, though single readings can be large; an effect the other way counts as inactive or inconclusive.

The nature of the first assay: qHTS assay to identify small molecule agonists of the RXR signaling pathway - cell viability counter screen (AID 1159529). Further: nearly all actives have a fitted effect of over 50% in size. Particulars: RXR-alpha-bla HEK293T viability, CellTiter-Glo, 16 h; series mostly up to 76.8 µM. The procedure, abridged:
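Compounds dissolved in DMSO were pinned onto HEK 293T cells carrying a beta-lactamase reporter under RXR-alpha control and incubated 16 hr. Cytotoxicity was then quantified by CellTiter-Glo luminescence.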
Background: qHTS replaces the single test concentration by a dilution series.
Regarding `Cc1ccc(NC=O)c(C)c1`, the Potency entry is “inactive”.

As for `O=C(OCCOCCOCCOC(=O)c1ccccc1)c1ccccc1`, the Potency entry was “inactive”.

On to `CC(O)C(C)O` (stereo not drawn), for which the Potency entry is “inactive”.

`S=c1[nH][nH]c(=S)s1`: the Potency entry was “inactive”.

On to `O=P(c1ccccc1)(c1ccccc1)c1ccccc1`, for which the Potency result was “inactive”.

In the case of `O=C(O)CNc1ccccc1`, the Potency result was “inactive”.

In the case of `O=C(O)c1ccc2cc(O)ccc2c1`, the Potency result is “inactive”.

For `C/C(=C\C(C)CC(C)CC(C)C)C1CC(=O)OC1=O` (stereo not drawn), the Potency entry was “inactive”.

For the compound `C=Cc1ccc(C=C)cc1`, the Potency entry is “inactive”.

On to `C[Si](C)(C)O[Si](C)(C)O[Si](C)(C)C`, for which the Potency result is “inactive”.

As for `CC/C=C\CCO`, the Potency result was “inactive”.

On to `COC(=O)Cc1cccc2ccccc12`, for which the Potency result is “inactive”.

As for `OCCCO`, the Potency result was “inactive”.

`Nc1nc(Cl)nc2c1ncn2[C@H]1C[C@H](O)[C@@H](CO)O1`: the Potency result is “inactive”.

As for `CC(C)CCCCCOC(=O)CS`, the Potency entry is “inactive”.

With `CC/C=C/CCO`, the Potency result is “inactive”.

`C[C@H]1C[C@H]2[C@@H]3CCC4=CC(=O)C=C[C@]4(C)[C@@]3(F)[C@@H](O)C[C@]2(C)[C@@]1(O)C(=O)COP(=O)(O)O`: the Potency entry was “inactive”.

With `CCCCC(CC)COCCC#N` (stereo not drawn), the Potency entry was “inactive”.

For `OCCOc1cccc(OCCO)c1`, the Potency result was “inactive”.

As to `CC(=O)Nc1ccccc1O`, the Potency result is “inactive”.

`COc1ccc(C(=O)c2ccc(C)cc2)c(O)c1`: the Potency entry is “inactive”.

In the case of `CC[C@H](NC(C)C)[C@H](O)c1ccc(O)c2[nH]c(=O)ccc12`, the Potency result was “inactive”.

For the compound `C=C(C)C(=O)OCCCCCCCCCCOC(=O)C(=C)C`, the Potency result is “inactive”.

On to `CCCCOc1ccc(N)cc1`, for which the Potency entry was “inactive”.

With `Cc1cc(N)n(-c2ccccc2)n1`, the Potency result was “inactive”.

Consider `O=c1[nH]nc(-c2ccc([N+](=O)[O-])o2)o1`, for which the Potency result was “inactive”.

On to `CC1(COc2ccc(CC3SC(=O)NC3=O)cc2)CCCCC1` (stereo not drawn), for which the Potency result is “inactive”.

In the case of `COc1cc(C)c(Cc2cnc(N)nc2N)cc1OC`, the Potency entry is “inactive”.

Consider `Cc1cc(SC2=C(O)C[C@@](CCc3ccc(N)cc3)(C(C)C)OC2=O)c(C(C)(C)C)cc1CO`, for which the Potency result was “inactive”.

As to `CCOc1ccc(NC(C)=O)cc1N`, the Potency entry was “inactive”.

Turning to `CCCC1CCOC(C)S1` (stereo not drawn), the Potency entry is “inactive”.

With `Nc1ccc(F)cc1F`, the Potency result was “inactive”.

In the case of `CC1(C)C(=O)NC(=O)N1CO`, the Potency result was “inactive”.

Turning to `O=C1c2ccccc2C(=O)C1c1ccc2cc(S(=O)(=O)O)cc(S(=O)(=O)O)c2n1`, the Potency entry is “inactive”.

On to `O=Cc1ccc(Cl)c([N+](=O)[O-])c1`, for which the Potency entry is “inactive”.

With `CNc1ccccc1`, the Potency entry is “inactive”.

Take `C=CC(C)(O)CC/C=C(/C)CCC=C(C)C` (stereo not drawn): the Potency result is “inactive”.

On to `CCCCOC(=O)CC#N`, for which the Potency entry was “inactive”.

Consider `CCCCCCCCCCCCN1CCOCC1`, for which the Potency entry is “inactive”.

The next assay is described as follows: qHTS assay to identify small molecule antagonists of the retinoid acid receptor (RAR) signaling pathway - cell viability counter screen (AID 1159551). Further: nearly all actives have a fitted effect of over 35% in size. As to conditions: C3RL4 cells viability, ATP luminescence (CellTiter-Glo), 6 h; series mostly up to 92.4 µM. The procedure, abridged:
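Viability of C3RL4 cells is quantified from ATP by luminescence after 6 h treatment at 37 C with compounds and 1 uM retinol.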
As to `Cc1ccc(NC=O)c(C)c1`, the outcome was inactive.

Regarding `O=C(OCCOCCOCCOC(=O)c1ccccc1)c1ccccc1`, the call was inactive.

With `CC(O)C(C)O` (stereo not drawn), the call was inactive.

Consider `S=c1[nH][nH]c(=S)s1`, for which the call was inactive.

Regarding `O=P(c1ccccc1)(c1ccccc1)c1ccccc1`, the compound was called inactive.

Regarding `O=C(O)CNc1ccccc1`, the compound was called inactive.

In the case of `O=C(O)c1ccc2cc(O)ccc2c1`, the compound was classed as inactive.

For the compound `C/C(=C\C(C)CC(C)CC(C)C)C1CC(=O)OC1=O` (stereo not drawn), the outcome was inactive.

In the case of `C=Cc1ccc(C=C)cc1`, the outcome was inactive.

For the compound `C[Si](C)(C)O[Si](C)(C)O[Si](C)(C)C`, the outcome was inactive.

Consider `CC/C=C\CCO`, for which the compound was classed as inactive.

With `COC(=O)Cc1cccc2ccccc12`, the call was inactive.

`OCCCO`: the compound was called inactive.

Consider `Nc1nc(Cl)nc2c1ncn2[C@H]1C[C@H](O)[C@@H](CO)O1`, for which the compound was called inactive.

For the compound `CC(C)CCCCCOC(=O)CS`, the call was inactive.

In the case of `CC/C=C/CCO`, the outcome was inactive.

Consider `C[C@H]1C[C@H]2[C@@H]3CCC4=CC(=O)C=C[C@]4(C)[C@@]3(F)[C@@H](O)C[C@]2(C)[C@@]1(O)C(=O)COP(=O)(O)O`, for which the result was inactive.

As for `CCCCC(CC)COCCC#N` (stereo not drawn), the outcome was inactive.

Consider `OCCOc1cccc(OCCO)c1`, for which the compound was classed as inactive.

As for `CC(=O)Nc1ccccc1O`, the compound was classed as inactive.

As to `COc1ccc(C(=O)c2ccc(C)cc2)c(O)c1`, the compound was classed as inactive.

For `CC[C@H](NC(C)C)[C@H](O)c1ccc(O)c2[nH]c(=O)ccc12`, the compound was called inactive.

With `C=C(C)C(=O)OCCCCCCCCCCOC(=O)C(=C)C`, the call was inactive.

On to `CCCCOc1ccc(N)cc1`, for which the outcome was inactive.

In the case of `Cc1cc(N)n(-c2ccccc2)n1`, the result was inactive.

Take `O=c1[nH]nc(-c2ccc([N+](=O)[O-])o2)o1`: the compound was called inactive.

In the case of `CC1(COc2ccc(CC3SC(=O)NC3=O)cc2)CCCCC1` (stereo not drawn), the compound was called inactive.

`COc1cc(C)c(Cc2cnc(N)nc2N)cc1OC`: the result was inactive.

Take `Cc1cc(SC2=C(O)C[C@@](CCc3ccc(N)cc3)(C(C)C)OC2=O)c(C(C)(C)C)cc1CO`: the call was inactive.

Regarding `CCOc1ccc(NC(C)=O)cc1N`, the compound was called inactive.

As for `CCCC1CCOC(C)S1` (stereo not drawn), the outcome was inactive.

As for `Nc1ccc(F)cc1F`, the result was inactive.

Regarding `CC1(C)C(=O)NC(=O)N1CO`, the call was inactive.

In the case of `O=C1c2ccccc2C(=O)C1c1ccc2cc(S(=O)(=O)O)cc(S(=O)(=O)O)c2n1`, the call was inactive.

As for `O=Cc1ccc(Cl)c([N+](=O)[O-])c1`, the call was inactive.

For `CNc1ccccc1`, the outcome was inactive.

`C=CC(C)(O)CC/C=C(/C)CCC=C(C)C` (stereo not drawn): the outcome was inactive.

Consider `CCCCOC(=O)CC#N`, for which the outcome was inactive.

`CCCCCCCCCCCCN1CCOCC1`: the result was inactive.

Another assay is described as follows: qHTS assay to identify small molecule antagonists of the retinoic acid receptor (RAR) signaling pathway (AID 1159552; further: nearly all actives have a fitted effect of over 50% in size). Particulars: C3RL4 RARE luciferase reporter, retinol-stimulated, 6 h; series mostly up to 92.4 µM. The procedure, abridged:
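Test chemicals and DMSO controls were pin-transferred onto C3RL4 cells a day after seeding; retinol (1 uM final) followed at once. Luminescent reporter output was quantified after 6 hr of co-incubation and 30 min with detection reagent.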
With `O=C(OCCOCCOCCOC(=O)c1ccccc1)c1ccccc1`, the compound was called inactive.

For the compound `O=C(O)CNc1ccccc1`, the compound was classed as inactive.

For the compound `O=C(O)c1ccc2cc(O)ccc2c1`, the compound was classed as inactive.

Take `OCCCO`: the compound was called inactive.

As for `CC(C)CCCCCOC(=O)CS`, the result was inactive.

`OCCOc1cccc(OCCO)c1`: the compound was classed as inactive.

Take `CC[C@H](NC(C)C)[C@H](O)c1ccc(O)c2[nH]c(=O)ccc12`: the compound was called inactive.

For the compound `C=C(C)C(=O)OCCCCCCCCCCOC(=O)C(=C)C`, the outcome was inactive.

Consider `CCCCOc1ccc(N)cc1`, for which the result was inactive.

As for `Cc1cc(N)n(-c2ccccc2)n1`, the outcome was inactive.

In the case of `O=c1[nH]nc(-c2ccc([N+](=O)[O-])o2)o1`, the call was inactive.

For `COc1cc(C)c(Cc2cnc(N)nc2N)cc1OC`, the call was inactive.

On to `CCOc1ccc(NC(C)=O)cc1N`, for which the result was inactive.

On to `O=C1c2ccccc2C(=O)C1c1ccc2cc(S(=O)(=O)O)cc(S(=O)(=O)O)c2n1`, for which the result was inactive.

For the compound `CCCCOC(=O)CC#N`, the compound was called inactive.
